Source: PubChem BioAssay (NCATS)
Results filed as inconclusive are left out. Active and inactive are the calls of the source. Unless noted, the call rests on the fitted dose curve; in most records, active means well fitted curve in the direction sought with a large enough effect; inconclusive means small, poorly fitted or top-dose-only effect, or another doubt; inactive means no such curve, though single readings can be large; an effect the other way counts as inactive or inconclusive.

Assays:
[1] = Cell Viability - LYMP2-019 (AID 973); conditions: LYMP2-019 lymphoblastoid cell line viability; series mostly up to 92.2 µM;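 further: cells exposed to compound for 24 h at 37 °C; 0% = DMSO alone and full effect = 92 µM tetraoctylammonium bromide; nearly all actives have a fitted effect of over 55% in size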
Summary of the method: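 Cells plated at 2500/well and allowed 5 hr at 37 C before compound addition. After 24 hr incubation, CellTiter-Glo reagent was added, plates sat 30 min at room temperature, and luminescence was recorded.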

[2] = Cell Viability - LYMP2-021 (AID 974); conditions: LYMP2-021 lymphoblastoid cells viability; series mostly up to 92.2 µM;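 further: compound exposure lasts 24 hours at 37 °C; on the % scale 0 is the no-effect control and ±100 the full control effect; nearly all actives have a fitted effect of over 55% in size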
Summary of the method: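 Concentration-response cytotoxicity in a human lymphoblastoid line: 24 hr treatment at 37 C in complete culture medium, tetraoctylammonium bromide as positive control, luminescent ATP quantitation as viability measure.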

[3] = Cell Viability - LYMP2-023 (AID 975); conditions: LYMP2-023 lymphoblastoid cell viability; series mostly up to 92.2 µM;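 further: cellular ATP measured by luciferase luminescence as viability proxy; cells exposed to compound for 24 hours at 37 °C; plate controls were DMSO only for no effect and 92 µM tetraoctylammonium bromide control for full effect; nearly all actives have a fitted effect of over 55% in size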
Summary of the method: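 Concentration-dependent drop in intracellular ATP measures acute cytotoxicity in a human lymphoblastoid line treated for 24 hours in complete culture medium. AC50 values are taken from Hill-equation fits of qHTS data.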

[4] = Cell Viability - LYMP2-025 (AID 976); conditions: LYMP2-025 lymphoblastoid cell viability; series mostly up to 92.2 µM;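 further: cells exposed to compound for 24 h at 37 °C; plate controls were DMSO only for no effect and tetraoctylammonium bromide control for full effect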
Summary of the method: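 In qHTS format, LYMP2-025 lymphoblastoid cells in complete culture medium received compound for 24 hr; ATP-based CellTiter-Glo signal gave viability, with AC50 derived by Hill equation.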

[5] = Cell Viability - LYMP2-002 (AID 977); conditions: LYMP2-002 lymphoblastoid cell viability, qHTS; series mostly up to 92.2 µM;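 further: compound exposure lasted 24 h at 37 °C; plate controls were DMSO only for no effect and 92 µM tetraoctylammonium bromide for full effect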
Summary of the method: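 Cytotoxicity is scored as concentration-dependent loss of cellular ATP in a human lymphoblastoid line after 24 hr compound treatment at 37 C. AC50 is obtained by modelling concentration-response data with the Hill equation.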

[6] = Cell Viability - LYMP2-006 (AID 978); conditions: LYMP2-006 lymphoblastoid cell viability, qHTS; series mostly up to 92.2 µM;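 further: cells exposed to compound for 24 hours; on the % scale 0 is the no-effect control and ±100 the full control effect; nearly all actives have a fitted effect of over 60% in size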
Summary of the method: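 In this cytotoxicity screen, the human lymphoblastoid line grew in complete medium with test compounds for 24 hr at 37 C. Cellular ATP served as the viability signal.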

[7] = Cell Viability - LYMP2-007 (AID 979); conditions: LYMP2-007 lymphoblastoid cell viability; series mostly up to 92.2 µM;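 further: cells exposed to compound for 24 h before reading; 0% = DMSO only and the negative end = 92 µM tetraoctylammonium bromide; nearly all actives have a fitted effect of over 60% in size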
Summary of the method: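 Acute toxicity is scored as a concentration-dependent fall in intracellular ATP in human lymphoblastoid cells treated 24 hr at 37 C, measured by luciferase luminescence; Hill-equation modelling yields AC50.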

[8] = Cell Viability - LYMP2-008 (AID 980); conditions: LYMP2-008 lymphoblastoid cell viability, qHTS; series mostly up to 92.2 µM;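 further: cells exposed to compound for 24 h at 37 °C; on the % scale 0 is the no-effect control and ±100 the full control effect; nearly all actives have a fitted effect of over 60% in size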
Summary of the method: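 Acute cytotoxicity is scored as concentration-dependent loss of cellular ATP in a human lymphoblastoid line after 24 hr treatment at 37 C. ATP is quantified by luciferase luminescence.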

[9] = Cell Viability - LYMP2-010 (AID 981); conditions: LYMP2-010 lymphoblastoid cell viability, qHTS; series mostly up to 92.2 µM;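 further: cells exposed to compound for 24 hours at 37 °C; on the % scale 0 is the no-effect control and ±100 the full control effect; nearly all actives have a fitted effect of over 55% in size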
Summary of the method: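 Acute toxicity is scored as a concentration-dependent loss of cellular ATP in human lymphoblastoid cells after 24 hr compound exposure in complete medium. Tetraoctylammonium bromide is the positive control.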

[10] = Cell Viability - LYMP2-012 (AID 982); conditions: LYMP2-012 lymphoblastoid cell viability qHTS; series mostly up to 92.2 µM
[11] = Cell Viability - LYMP2-014 (AID 983); conditions: LYMP2-014 lymphoblastoid cells, viability qHTS; series mostly up to 92.2 µM;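 further: cells exposed to compound for 24 h at 37 °C; plate controls were DMSO only for no effect and 92 µM tetraoctylammonium bromide for full effect; nearly all actives have a fitted effect of over 50% in size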
Summary of the method: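 Decrease in intracellular ATP after 24 hr treatment at 37 C, measured by luciferase luminescence, indicated cytotoxicity. Concentration-response data were fitted with the standard Hill equation to give AC50.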

[12] = Cell Viability - LYMP2-016 (AID 984); conditions: LYMP2-016 lymphoblastoid cell viability, qHTS; series mostly up to 92.2 µM
Summary of the method: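 Concentration-dependent ATP depletion measured in LYMP2-016 lymphoblastoid cells, 24 h, 37 C; luciferase-based luminescent detection; Hill-equation AC50.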

[13] = Cell Viability - LYMP2-018 (AID 985); conditions: LYMP2-018 lymphoblastoid cells, viability (qHTS); series mostly up to 92.2 µM;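 further: compound exposure lasted 24 hr at 37 °C; plate controls were DMSO only for no effect and tetraoctylammonium bromide at 92 µM for full effect; nearly all actives have a fitted effect of over 50% in size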
Summary of the method: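 Acute cytotoxicity is scored as a concentration-dependent drop in intracellular ATP after 24 hr exposure of the lymphoblastoid line in complete culture medium, measured by luciferase luminescence. Potency is expressed as AC50 from Hill modelling.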

[14] = Cell Viability - LYMP2-020 (AID 986); conditions: series mostly up to 92.2 µM
Summary of the method: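 Acute cytotoxicity in a human lymphoblastoid line is scored as a concentration-dependent fall in cellular ATP after 24 hr at 37 C in complete medium. The positive control is tetraoctylammonium bromide, and potency is given as Hill-fit AC50.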

[15] = Cell Viability - LYMP2-022 (AID 987); conditions: LYMP2-022 lymphoblastoid cell viability; series mostly up to 92.2 µM
Summary of the method: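 Acute toxicity in a human lymphoblastoid line is scored as decreased intracellular ATP after 24 hr compound treatment at 37 C. ATP is measured by CellTiter-Glo luminescence; curves are fitted with the Hill equation to give AC50.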

[16] = Cell Viability - LYMP2-024 (AID 988); conditions: LYMP2-024 lymphoblastoid cell viability; series mostly up to 92.2 µM;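 further: plate controls were DMSO only for no effect and 92 µM tetraoctylammonium bromide for full effect; nearly all actives have a fitted effect of over 60% in size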
Summary of the method: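 Acute toxicity is measured as concentration-dependent loss of intracellular ATP in a human lymphoblastoid line treated 24 hours at 37 C. Luciferase luminescence quantifies ATP; AC50 values come from standard Hill-equation modelling.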

[17] = Cell Viability - LYMP2-026 (AID 989); conditions: LYMP2-026 lymphoblastoid cell viability, qHTS; series mostly up to 92.2 µM;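 further: cells exposed to compound for 24 h at 37 °C; on the % scale 0 is the no-effect control and ±100 the full control effect; nearly all actives have a fitted effect of over 50% in size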
Summary of the method: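 Concentration-dependent loss of intracellular ATP in human lymphoblastoid cells after 24 hr at 37 C, quantified by luciferase luminescence. AC50 derived from standard Hill equation.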

[18] = qHTS Assay for Lipid Storage Modulators (AID 1519; calls by dose curve; on activity change, negative = inhibition: on the % scale 0 is the no-effect control and ±100 the full control effect); conditions: Drosophila S3 cells, BODIPY lipid droplet/cell ratio, laser cytometry, cells loaded with oleic acid
Summary of the method: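 Cells seeded at 5,000 per well were treated with compounds over a concentration series and loaded with oleic acid (400 uM, as added). Lipid droplet fluorescence (488 nm excitation, 500-530 nm channel) was read by laser-scanning cytometry and normalized to 20 uM Triacsin C.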

[19] = molecular target: Alpha-galactosidase A (Homo sapiens) (UniProt P06280); experiment: Counterscreen for Glucocerebrosidase Inhibitors: qHTS Assay for Human alpha-Galactosidase at pH 4.5 (AID 992); conditions: purified enzyme, fluorogenic substrate; series mostly up to 76.9 µM; further: 0% is about no effect
Alpha-galactosidase A (Homo sapiens), sequence (P06280 whole entry, looked up): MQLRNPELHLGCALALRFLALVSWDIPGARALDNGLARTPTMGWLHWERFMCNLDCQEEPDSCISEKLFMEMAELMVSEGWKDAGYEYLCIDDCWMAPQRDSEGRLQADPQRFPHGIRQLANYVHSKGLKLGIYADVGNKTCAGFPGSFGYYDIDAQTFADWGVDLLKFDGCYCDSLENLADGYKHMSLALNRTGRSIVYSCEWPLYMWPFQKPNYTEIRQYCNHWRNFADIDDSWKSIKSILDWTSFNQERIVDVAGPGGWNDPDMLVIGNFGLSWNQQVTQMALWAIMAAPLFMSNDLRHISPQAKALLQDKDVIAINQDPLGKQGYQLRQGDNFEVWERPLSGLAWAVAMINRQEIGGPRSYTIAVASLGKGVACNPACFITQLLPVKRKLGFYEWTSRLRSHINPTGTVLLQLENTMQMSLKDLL
Summary of the method: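 Quantitative HTS: compounds tested from 0.7 nM up to 77 uM against 2 nM enzyme with 80 uM 4-MU alpha-D-galactopyranoside. The 20 min room-temperature reaction is stopped with 1M NaOH/1M glycine, pH 10.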

[20] = molecular target: alpha-glucosidase (Oryza sativa, rice) (UniProt Q653V4); experiment: Counterscreen for Glucocerebrosidase Inhibitors: qHTS Assay for Rice alpha-Glucosidase at pH 5.0 (AID 997); conditions: rice alpha-glucosidase enzyme activity; series mostly up to 76.9 µM;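 further: 0% = full activity with enzyme and -100% = basal without enzyme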
Summary of the method: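 Rice alpha-glucosidase (4 nM final) with 400 uM 4-methylumbelliferyl-alpha-D-glucopyranoside in citrate buffer pH 5.0, 20 min at room temperature, stopped at pH 10; fluorescence 365/440 nm, compounds 0.7 nM–77 uM, AC50 from Hill fits.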

[21] = measured here: cell count channel max response
[22] = measured here: lipid channel max response

CCCC(O)C(CC)CO (stereo not given)
inactive: outcome [1] | outcome [2] | outcome [3] | outcome [4] | outcome [5] | outcome [6] | outcome [7] | outcome [8] | outcome [9] | outcome [10] | outcome [11] | outcome [12] | outcome [13] | outcome [14] | outcome [15] | outcome [16] | outcome [17]

Nc1ccc(S(=O)(=O)c2ccc(N)cc2)cc1
4.3%: max response [18, 22]
4.2%: max response [18, 21]
inactive: outcome [1] | outcome [2] | outcome [3] | outcome [4] | outcome [5] | outcome [6] | outcome [7] | outcome [8] | outcome [9] | outcome [10] | outcome [11] | outcome [12] | outcome [13] | outcome [14] | outcome [15] | outcome [16] | outcome [17] | activity change, negative = inhibition ([18]; at 25.7 µM (top of the series)) -0.694%

CC(=O)Nc1cccc(O)c1
inactive: outcome [1] | outcome [2] | outcome [3] | outcome [4] | outcome [5] | outcome [6] | outcome [7] | outcome [8] | outcome [9] | outcome [10] | outcome [11] | outcome [12] | outcome [13] | outcome [14] | outcome [15] | outcome [16] | outcome [17] | activity change, negative = inhibition ([18]; at 57.5 µM (top of the series)) 14.9%
23.8%: max response [18, 22]
10%: max response [18, 21]

COc1ccc(NS(=O)(=O)c2ccc(N)cc2)nn1
inactive: activity change, negative = inhibition ([18]; at 25.7 µM (top of the series)) 0.554%
3.32%: max response [18, 21]
3.23%: max response [18, 22]

NC(=O)CC[C@@H](N)C(=O)O
inactive: outcome [19] | outcome [20]

CC(=O)OCC(COC(C)=O)OC(C)=O
inactive: outcome [1] | outcome [2] | outcome [3] | outcome [4] | outcome [5] | outcome [6] | outcome [7] | outcome [8] | outcome [9] | outcome [10] | outcome [11] | outcome [12] | outcome [13] | outcome [14] | outcome [15] | outcome [16] | outcome [17]

O=C1C(c2[nH]c3ccccc3c2O)=Nc2ccccc21
inactive: outcome [1] | outcome [2] | outcome [3] | outcome [4] | outcome [5] | outcome [6] | outcome [7] | outcome [8] | outcome [9] | outcome [10] | outcome [11] | outcome [12] | outcome [13] | outcome [14] | outcome [15] | outcome [16] | outcome [17]

CC1CC(OC(=O)c2ccccc2O)CC(C)(C)C1 (stereo not given)
inactive: outcome [1] | outcome [2] | outcome [3] | outcome [4] | outcome [5] | outcome [6] | outcome [7] | outcome [8] | outcome [9] | outcome [10] | outcome [11] | outcome [12] | outcome [13] | outcome [14] | outcome [15] | outcome [16] | outcome [17] | activity change, negative = inhibition ([18]; at 57.5 µM (top of the series)) 7.41%
1.44%: max response [18, 21]
9.79%: max response [18, 22]

CC(=O)Nc1ccccc1
6.17%: max response [18, 21]
inactive: outcome [1] | outcome [2] | outcome [3] | outcome [4] | outcome [5] | outcome [6] | outcome [7] | outcome [8] | outcome [9] | outcome [10] | outcome [11] | outcome [12] | outcome [13] | outcome [14] | outcome [15] | outcome [16] | outcome [17] | activity change, negative = inhibition ([18]; at 57.5 µM (top of the series)) 8.44%
17.6%: max response [18, 22]

CCCCCC(N)=O
inactive: outcome [1] | outcome [2] | outcome [3] | outcome [4] | outcome [5] | outcome [6] | outcome [7] | outcome [8] | outcome [9] | outcome [10] | outcome [11] | outcome [12] | outcome [13] | outcome [14] | outcome [15] | outcome [16] | outcome [17]

O=C(O)CCCCC1CCSS1 (stereo not given)
16.4%: max response [18, 22]
11.5%: max response [18, 21]
inactive: outcome [1] | outcome [2] | outcome [3] | outcome [4] | outcome [5] | outcome [6] | outcome [7] | outcome [8] | outcome [9] | outcome [10] | outcome [11] | outcome [12] | outcome [13] | outcome [14] | outcome [15] | outcome [16] | outcome [17] | activity change, negative = inhibition ([18]; at 57.5 µM (top of the series)) 3.99%

Cc1c(N(C)C)c(=O)n(-c2ccccc2)n1C
inactive: outcome [1] | outcome [2] | outcome [3] | outcome [4] | outcome [5] | outcome [6] | outcome [7] | outcome [8] | outcome [9] | outcome [10] | outcome [11] | outcome [12] | outcome [13] | outcome [14] | outcome [15] | outcome [16] | outcome [17] | activity change, negative = inhibition ([18]; at 25.7 µM (top of the series)) -4.33%
-0.692%: max response [18, 21]
-4.11%: max response [18, 22]

COc1ccc(O)cc1
inactive: outcome [1] | outcome [2] | outcome [3] | outcome [4] | outcome [5] | outcome [6] | outcome [7] | outcome [8] | outcome [9] | outcome [10] | outcome [11] | outcome [12] | outcome [13] | outcome [14] | outcome [15] | outcome [16] | outcome [17]
